This note sets out measurements from PubChem BioAssay (NCI).

About 83,000 compounds went through this panel and 20% of them were active in at least one assay; those are over-represented in the sample as a whole.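 Cells were grown in 96-well plates and exposed to the test compound at a single concentration for 48 hours; results are reported as percent growth, with values below 10 considered active.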 A number with no mark means an inactive call. Activity calls are given as the source filed them.

Test systems include SK-MEL-2 melanoma; SN12C renal; UO-31 renal; TK-10 renal; ACHN renal; A498 renal; CCRF-CEM leukemia; MOLT-4 leukemia; RPMI-8226 leukemia; OVCAR-5 ovarian; OVCAR-4 ovarian; SK-OV-3 ovarian; IGROV1 ovarian; OVCAR-3 ovarian; HS 578T breast; NCI/ADR-RES ovarian; EKVX NSCLC; CAKI-1 renal; SR leukemia; OVCAR-8 ovarian.
Assay in all cases: NCI-60 one-dose screen, 48 h (100 = growth as untreated, 0 = no growth, -100 = all killed)
Holding throughout (conditions): 10 µM unless noted

With `FC(F)(F)c1cc(-c2nnc3n2N=C(Cl)CS3)cc(C(F)(F)F)c1`, the growth in the experiment with SK-MEL-2 melanoma was 123%; with SN12C renal, 82.1%; with UO-31 renal, 97.9%; in the experiment on TK-10 renal it was 118%; in the experiment on ACHN renal it was 110%; with A498 renal, 108%. Besides, the growth in the experiment on CCRF-CEM leukemia was 20.5%; in the experiment with MOLT-4 leukemia it was -17.6% (active); in the experiment on RPMI-8226 leukemia, 95.6%; in the experiment on OVCAR-5 ovarian, 114%; in the experiment with OVCAR-4 ovarian, 123%; with SK-OV-3 ovarian, 99.9%. Moreover, the growth in the experiment on IGROV1 ovarian is 114%; with OVCAR-3 ovarian, 116%; in the experiment on HS 578T breast, 105%; in the experiment on NCI/ADR-RES ovarian it was 99.1%.
In the case of `COc1ccc(-c2cc(-c3cc4ccccc4oc3=O)n(-c3ccccc3)n2)cc1`, the growth was 67.5% in the experiment with EKVX NSCLC; 67% in the experiment with SN12C renal; 141% in the experiment with TK-10 renal; 73.2% with ACHN renal; 97.1% with CAKI-1 renal; 94.5% in the experiment with CCRF-CEM leukemia. In addition, the growth with RPMI-8226 leukemia is 86.4%; in the experiment with OVCAR-5 ovarian, 91.1%; with OVCAR-4 ovarian it was 13.2%; with SK-OV-3 ovarian, 76.7%; with OVCAR-3 ovarian it was 68.2%; in the experiment on HS 578T breast, 66.4%. Also, in the experiment on NCI/ADR-RES ovarian, the growth was 69.5%.
Regarding `N/C(=N\O)c1ncc(-c2ccc(C(F)(F)F)cc2)c(NC2CCCCCC2)n1`, the growth with SK-MEL-2 melanoma is -90.6% [100 µM] (active); in the experiment on SN12C renal, -91.3% [100 µM] (active); in the experiment with UO-31 renal, -92.1% [100 µM] (active); with TK-10 renal it was -69.5% [100 µM] (active); in the experiment with ACHN renal, -64.3% [100 µM] (active); in the experiment on CAKI-1 renal it was -76.4% [100 µM] (active). The growth was -90.1% [100 µM] (active) in the experiment with A498 renal; -61.3% [100 µM] (active) with MOLT-4 leukemia; -48.8% [100 µM] (active) in the experiment on SR leukemia; -35.7% [100 µM] (active) with RPMI-8226 leukemia; -76.5% [100 µM] (active) with OVCAR-5 ovarian; -6.06% [100 µM] (active) in the experiment with OVCAR-4 ovarian. Further, the growth in the experiment with SK-OV-3 ovarian is -17.8% [100 µM] (active); in the experiment on IGROV1 ovarian, -77.2% [100 µM] (active); in the experiment with OVCAR-3 ovarian it was -95% [100 µM] (active); with HS 578T breast, -43.3% [100 µM] (active); in the experiment with NCI/ADR-RES ovarian it was -61.8% [100 µM] (active).
In the case of `CC(C)(C)c1cc(C[P+](c2ccccc2)(c2ccccc2)c2ccccc2)cc(C(C)(C)C)c1O`, the growth with SK-MEL-2 melanoma was -39.9% (active); in the experiment with UO-31 renal, -11.4% (active); in the experiment on TK-10 renal, -3.05% (active); in the experiment with ACHN renal, -10.8% (active); in the experiment on CAKI-1 renal it was -2.21% (active); with A498 renal, -17.1% (active). Besides, the growth in the experiment with MOLT-4 leukemia is -7.18% (active); in the experiment on SR leukemia, -22.3% (active); in the experiment with RPMI-8226 leukemia, -35% (active); in the experiment on OVCAR-5 ovarian it was 20.8%; with OVCAR-4 ovarian, 16.2%; with SK-OV-3 ovarian, -0.717% (active). The growth in the experiment with IGROV1 ovarian is 12.1%; in the experiment with OVCAR-3 ovarian, 13.8%; in the experiment on HS 578T breast, 16.2%; in the experiment with NCI/ADR-RES ovarian, 73.2%.
Take `C[N+](C)(C)CCCCCCCCCC[N+](C)(C)C`: the growth was 96.3% in the experiment on EKVX NSCLC; 85.9% with SN12C renal; 96.1% in the experiment with UO-31 renal; 112% with ACHN renal; 104% with CAKI-1 renal; 123% in the experiment with A498 renal. The growth was 72.4% in the experiment with CCRF-CEM leukemia; 99.4% in the experiment on MOLT-4 leukemia; 96% in the experiment with RPMI-8226 leukemia; 98.7% in the experiment with OVCAR-8 ovarian; 117% in the experiment on OVCAR-5 ovarian; 87.2% in the experiment on OVCAR-4 ovarian. Moreover, the growth was 106% with SK-OV-3 ovarian, 105% with OVCAR-3 ovarian and 98.4% in the experiment with NCI/ADR-RES ovarian.
For the compound `COC(=O)[C@@H](Cc1c[nH]c2ccccc12)NC(=O)/C=C/c1ccccc1`, the growth was 16.6% with SK-MEL-2 melanoma; 50.7% with SN12C renal; 36.8% in the experiment with UO-31 renal; 54.1% in the experiment with TK-10 renal; 39.2% with ACHN renal; 31.7% with CAKI-1 renal. Besides, the growth with A498 renal is -9.95% (active); in the experiment on MOLT-4 leukemia, 24.1%; in the experiment on SR leukemia, 18.4%; with RPMI-8226 leukemia, 14.3%; in the experiment on OVCAR-8 ovarian it was 25.2%; in the experiment with OVCAR-5 ovarian, 36%. The growth with OVCAR-4 ovarian was 63.1%; in the experiment on SK-OV-3 ovarian, 2.1% (active); with IGROV1 ovarian, 29.1%; in the experiment on OVCAR-3 ovarian it was -5.22% (active); with HS 578T breast it was -13% (active); with NCI/ADR-RES ovarian, 4.17% (active).
`O=S1(=O)NCCN1CCNc1nccc(-c2c(-c3cccc(O)c3)nc3sccn23)n1`: the growth in the experiment on SK-MEL-2 melanoma was 72.1%; with EKVX NSCLC, 111%; in the experiment on UO-31 renal, 116%; with TK-10 renal, 130%; with ACHN renal, 97%; with CAKI-1 renal, 80.8%. Further, the growth in the experiment on CCRF-CEM leukemia is 88.1%; in the experiment with SR leukemia it was 62.2%; with RPMI-8226 leukemia, 102%; in the experiment with OVCAR-8 ovarian it was 103%; in the experiment on OVCAR-5 ovarian, 91.9%; with OVCAR-4 ovarian it was 131%. Also, the growth was 97.4% in the experiment on SK-OV-3 ovarian; 105% in the experiment with IGROV1 ovarian; 108% in the experiment on OVCAR-3 ovarian; 95.9% in the experiment on HS 578T breast; 107% in the experiment with NCI/ADR-RES ovarian.
Turning to `COc1ccc(-n2nc(C(=O)Nc3ccc(F)cc3)nc2-c2cc(OC)c(OC)c(OC)c2)cc1`, the growth with SK-MEL-2 melanoma was 102%; with SN12C renal it was 92.4%; with UO-31 renal it was 51.6%; in the experiment with TK-10 renal it was 112%; with ACHN renal it was 89.8%; with A498 renal it was 66.6%. In addition, the growth in the experiment with CCRF-CEM leukemia is 83.2%; with MOLT-4 leukemia, 69.9%; with RPMI-8226 leukemia it was 96.8%; in the experiment on OVCAR-5 ovarian, 97.8%; with OVCAR-4 ovarian, 90.5%; in the experiment with SK-OV-3 ovarian, 94.8%. The growth is 98.1% in the experiment on IGROV1 ovarian, 92.4% in the experiment on OVCAR-3 ovarian, 89.3% with HS 578T breast and 85% in the experiment on NCI/ADR-RES ovarian.
For `COc1cc(OC)cc(-c2ccc(-c3ccc(C(=N)N)s3)s2)c1`, the growth with SK-MEL-2 melanoma is -85.4% (active); in the experiment on SN12C renal, -69.5% (active); in the experiment with UO-31 renal, -85.8% (active); in the experiment with TK-10 renal, -88.7% (active); in the experiment with ACHN renal, -76% (active); in the experiment with CAKI-1 renal, -86.4% (active). In addition, the growth is -80.9% (active) with A498 renal; -71.2% (active) in the experiment on MOLT-4 leukemia; -47.3% (active) with SR leukemia; -62.9% (active) with RPMI-8226 leukemia; -58.8% (active) with OVCAR-8 ovarian; -81% (active) with OVCAR-5 ovarian. Also, the growth is -54.2% (active) in the experiment with OVCAR-4 ovarian; -92.4% (active) with SK-OV-3 ovarian; -67.2% (active) in the experiment on IGROV1 ovarian; -40.4% (active) in the experiment on HS 578T breast; -58% (active) in the experiment on NCI/ADR-RES ovarian.
Regarding `O=C(CC(=O)c1ccccc1F)Nc1ccc([N+](=O)[O-])cc1`, the growth with SK-MEL-2 melanoma is 84%; in the experiment with SN12C renal, 85.3%; with UO-31 renal, 89.3%; in the experiment with TK-10 renal, 91.7%; in the experiment on ACHN renal, 100%; with CAKI-1 renal, 106%. The growth in the experiment on A498 renal was 109%; in the experiment with MOLT-4 leukemia, 93.3%; in the experiment with SR leukemia it was 77.7%; in the experiment on RPMI-8226 leukemia it was 68.4%; with OVCAR-8 ovarian it was 97.4%; with OVCAR-5 ovarian, 104%. Also, the growth is 92.8% in the experiment on OVCAR-4 ovarian; 108% in the experiment on SK-OV-3 ovarian; 97.9% with IGROV1 ovarian; 109% with OVCAR-3 ovarian; 110% with HS 578T breast; 103% in the experiment on NCI/ADR-RES ovarian.
